Data published in PubChem BioAssay AID1159580 (chemical genetic matrix, 2015).
“And” between values parts separate entries of the source, which are not always exact repeats. Identical values can stand only once. Hit rate of the full screen: of about 5,500 compounds, about 2,000 (36%) were called active. Roughly 18% stayed inconclusive and do not appear here. Cut-off read from the data, not from the text of the source: active = normalized growth mostly below about 0.91 (no sharp cut-off); inconclusive = no clear call, values can overlap the other calls; inactive = mostly above about 0.92. The list shows a part of the results.

Test: chemical genetic growth profiling, strain panel (AID 1159580);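 note: tested at 20 µM; growth read once vehicle control cultures reached saturation at 30 °C; 1 = growth at the plate median or of vehicle wells; lower values mean less growth of the strain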
Conditions: S. cerevisiae deletion strains, growth OD

Measured: normalized growth

Cc1cc(OC(=O)c2c(C)cc(O)cc2O)cc(O)c1C(=O)O
inactive: locus YAL021C, strain ccr4, stronger effect = lower value 1.02 | locus YAL026C, strain drs2, stronger effect = lower value 0.991 | locus YAL030W, strain snc1, stronger effect = lower value 0.995 | locus YBL061C, strain skt5, stronger effect = lower value 0.973 | locus YBR009C, strain hhf1, stronger effect = lower value 0.991 | locus YBR021W, strain FUR4, stronger effect = lower value 1.01 | locus YBR023C, strain chs3, stronger effect = lower value 0.978 | locus YBR171W, strain sec66, stronger effect = lower value 0.988 | locus YBR229C, strain ROT2, stronger effect = lower value 1.01 | locus YBR231C, strain swc5, stronger effect = lower value 0.992 | locus YBR279W, strain paf1, stronger effect = lower value 0.997 | locus YCL011C, strain gbp2, stronger effect = lower value 0.991 | locus YCL016C, strain dcc1, stronger effect = lower value 0.992 | locus YCL029C, strain bik1, stronger effect = lower value 1 | locus YCL061C, strain MRC1, stronger effect = lower value 0.989 | locus YCL069W, strain vba3, stronger effect = lower value 0.998 | locus YCR088W, strain abp1, stronger effect = lower value 0.997 | locus YDL005C, strain med2, stronger effect = lower value 0.983 | locus YDL035C, strain GPR1, stronger effect = lower value 1 | locus YDL040C, strain nat1, stronger effect = lower value 0.98 | locus YDL074C, strain BRE1, stronger effect = lower value 0.999 | locus YDL101C, strain DUN1, stronger effect = lower value 1.01 | locus YDL134C, strain PPH21, stronger effect = lower value 0.99 | locus YDL185W, strain tfp1, stronger effect = lower value 1 | locus YDL192W, strain arf1, stronger effect = lower value 0.979 | locus YDR001C, strain nth1, stronger effect = lower value 1 | locus YDR069C, strain doa4, stronger effect = lower value 0.966 | locus YDR101C, strain arx1, stronger effect = lower value 0.977 | locus YDR137W, strain rgp1, stronger effect = lower value 0.985 | locus YDR159W, strain sac3, stronger effect = lower value 0.987 | locus YDR162C, strain NBP2, stronger effect = lower value 1.01 | locus YDR195W, strain ref2 0.962 | locus YDR297W, strain sur2, stronger effect = lower value 0.99 | locus YDR318W, strain mcm21, stronger effect = lower value 0.981 | locus YDR334W, strain swr1, stronger effect = lower value 0.987 | locus YDR335W, strain msn5, stronger effect = lower value 1.01 | locus YDR388W, stronger effect = lower value 1.02 | locus YDR392W, strain spt3, stronger effect = lower value 0.991 | locus YDR502C, strain sam2, stronger effect = lower value 0.979 | locus YEL003W, strain gim4, stronger effect = lower value 0.972 | locus YEL037C, strain rad23, stronger effect = lower value 1 | locus YEL061C, strain CIN8 (second series), stronger effect = lower value 0.993 | locus YEL061C, strain CIN8, stronger effect = lower value 1.01 | locus YER015W, strain faa2, stronger effect = lower value 0.986 | locus YER016W, strain bim1, stronger effect = lower value 0.993 | locus YER110C, stronger effect = lower value 1.01 | locus YER111C, strain swi4, stronger effect = lower value 0.974 | locus YER155C, strain BEM2 (second series), stronger effect = lower value 0.966 | locus YER155C, strain BEM2, stronger effect = lower value 1.02 | locus YER167W, strain BCK2, stronger effect = lower value 1.01 | locus YFR010W, strain ubp6, stronger effect = lower value 0.968 | locus YGL078C, strain dbp3, stronger effect = lower value 0.967 | locus YGL086W, strain mad1, stronger effect = lower value 0.972 | locus YGL167C, strain pmr1, stronger effect = lower value 0.972 | locus YGL173C, strain kem1, stronger effect = lower value 0.981 | locus YGL227W, strain vid30, stronger effect = lower value 0.996 | locus YGL240W, strain doc1, stronger effect = lower value 0.957 | locus YGL248W, strain PDE1, stronger effect = lower value 1 | locus YGL253W, strain hxk2, stronger effect = lower value 0.99 | locus YGR135W, strain pre9, stronger effect = lower value 0.973 | locus YGR252W, strain gcn5, stronger effect = lower value 0.935 | locus YHR013C, strain ard1, stronger effect = lower value 0.966 | locus YHR027C, strain rpn1, stronger effect = lower value 1.01 | locus YHR030C, strain SLT2, stronger effect = lower value 0.976 | locus YHR079C, strain IRE1 (second series), stronger effect = lower value 1 | locus YHR079C, strain IRE1, stronger effect = lower value 0.968 | locus YHR094C, strain hxt1, stronger effect = lower value 1.02 | locus YHR129C, strain ARP1, stronger effect = lower value 0.997 | locus YHR142W, strain chs7, stronger effect = lower value 1 | locus YHR200W, strain rpn10, stronger effect = lower value 0.985 | locus YIL066C, strain RNR3, stronger effect = lower value 1.01 | locus YIL073C, strain SPO22, stronger effect = lower value 1.01 | locus YIL125W, strain kgd1, stronger effect = lower value 0.995 | locus YIR030C, strain dcg1, stronger effect = lower value 1 | locus YJL092W, strain hpr5, stronger effect = lower value 0.989 | locus YJL095W, strain BCK1 (second series), stronger effect = lower value 0.986 | locus YJL095W, strain BCK1, stronger effect = lower value 0.991 and 0.996 | locus YJL115W, strain asf1, stronger effect = lower value 0.987 | locus YJL129C, strain trk1, stronger effect = lower value 0.983 | locus YJL134W, strain LCB3, stronger effect = lower value 1.02 | locus YJL154C, strain vps35, stronger effect = lower value 0.993 | locus YJL164C, strain tpk1, stronger effect = lower value 1.02 | locus YJL166W, strain qcr8, stronger effect = lower value 0.987 | locus YJL168C, strain set2, stronger effect = lower value 1 | locus YJL187C, strain SWE1 (second series), stronger effect = lower value 0.993 | locus YJL187C, strain SWE1, stronger effect = lower value 1 | locus YJR043C, strain POL32, stronger effect = lower value 1 | locus YJR066W, strain TOR1, stronger effect = lower value 0.894 | locus YJR075W, strain HOC1, stronger effect = lower value 1.01 | locus YKL009W, strain mrt4, stronger effect = lower value 0.991 | locus YKL068W, stronger effect = lower value 1.02 | locus YKL085W, strain MDH1 (second series), stronger effect = lower value 1 | locus YKL085W, strain MDH1, stronger effect = lower value 1 | locus YKL160W, strain elf1, stronger effect = lower value 1.02 | locus YKL190W, strain CNB1, stronger effect = lower value 1.01 | locus YKR001C, strain vps1, stronger effect = lower value 0.98 | locus YKR026C, strain gcn3, stronger effect = lower value 0.983 | locus YKR091W, strain srl3, stronger effect = lower value 0.992 | locus YLL001W, strain dnm1, stronger effect = lower value 1.01 | locus YLL026W, stronger effect = lower value 0.991 | locus YLL041C, strain sdh2, stronger effect = lower value 0.972 | locus YLR027C, strain aat2, stronger effect = lower value 0.99 | locus YLR039C, strain RIC1, stronger effect = lower value 0.914 | locus YLR058C, strain SHM2, stronger effect = lower value 0.992 | locus YLR102C, strain apc9, stronger effect = lower value 1.01 | locus YLR113W, strain HOG1, stronger effect = lower value 1.01 | locus YLR221C, strain rsa3, stronger effect = lower value 0.979 | locus YLR258W, strain gsy2, stronger effect = lower value 0.992 | locus YLR262C, strain YPT6 (second series), stronger effect = lower value 1.01 | locus YLR262C, strain YPT6, stronger effect = lower value 0.989 | locus YLR268W, strain sec22, stronger effect = lower value 0.983 | locus YLR320W, strain mms22, stronger effect = lower value 0.975 | locus YLR330W, strain CHS5, stronger effect = lower value 1.01 | locus YLR342W, strain FKS1 (second series), stronger effect = lower value 1.01 | locus YLR342W, strain FKS1, stronger effect = lower value 0.991 | locus YLR357W, strain rsc2, stronger effect = lower value 0.984 | locus YLR370C, strain arc18, stronger effect = lower value 0.978 | locus YLR371W, strain rom2, stronger effect = lower value 1 | locus YLR384C, strain iki3, stronger effect = lower value 0.963 | locus YLR418C, strain cdc73, stronger effect = lower value 0.951 | locus YML016C, strain PPZ1, stronger effect = lower value 1.01 | locus YML032C, strain rad52, stronger effect = lower value 0.979 | locus YML120C, strain ndi1, stronger effect = lower value 0.994 | locus YML124C, strain tub3, stronger effect = lower value 1 | locus YMR058W, strain fet3, stronger effect = lower value 0.99 | locus YMR078C, strain ctf18, stronger effect = lower value 1 | locus YMR125W, strain sto1, stronger effect = lower value 0.992 | locus YMR129W, stronger effect = lower value 0.996 | locus YMR205C, strain PFK2, stronger effect = lower value 1.03 | locus YMR223W, strain ubp8, stronger effect = lower value 0.975 | locus YMR231W, strain pep5, stronger effect = lower value 0.955 | locus YMR307W, strain GAS1, stronger effect = lower value 0.988 | locus YNL067W, strain RPL9B, stronger effect = lower value 1 | locus YNL071W, strain lat1, stronger effect = lower value 1.02 | locus YNL153C, strain GIM3, stronger effect = lower value 0.985 | locus YNL183C, strain NPR1, stronger effect = lower value 0.933 | locus YNL209W, strain ssb2, stronger effect = lower value 0.996 | locus YNL233W, strain BNI4, stronger effect = lower value 0.989 | locus YNL248C, strain rpa49, stronger effect = lower value 0.992 | locus YNL250W, strain rad50, stronger effect = lower value 1.03 | locus YNL271C, strain bni1, stronger effect = lower value 1.01 | locus YNL298W, strain CLA4, stronger effect = lower value 0.986 | locus YNL307C, strain MCK1, stronger effect = lower value 1 | locus YNL322C, strain KRE1 (second series), stronger effect = lower value 0.974 | locus YNL322C, strain KRE1, stronger effect = lower value 0.986 | locus YNR049C, strain mso1, stronger effect = lower value 0.975 | locus YNR052C, strain pop2, stronger effect = lower value 0.978 | locus YOL006C, strain TOP1, stronger effect = lower value 1.08 | locus YOL012C, strain htz1 1.01 | locus YOL147C, strain pex11, stronger effect = lower value 1.01 | locus YOR001W, strain rrp6, stronger effect = lower value 0.96 | locus YOR061W, strain CKA2, stronger effect = lower value 1.01 | locus YOR069W, strain VPS5, stronger effect = lower value 1.01 | locus YOR070C, strain gyp1, stronger effect = lower value 1 | locus YOR080W, strain dia2, stronger effect = lower value 0.975 | locus YOR083W, strain WHI5, stronger effect = lower value 1.03 | locus YOR106W, strain vam3, stronger effect = lower value 1.03 | locus YOR136W, strain idh2, stronger effect = lower value 1.01 | locus YOR144C, strain elg1, stronger effect = lower value 1.01 | locus YOR184W, strain ser1, stronger effect = lower value 0.973 | locus YOR231W, strain MKK1, stronger effect = lower value 0.974 | locus YOR265W, strain rbl2, stronger effect = lower value 0.991 | locus YOR270C, strain vph1, stronger effect = lower value 0.99 | locus YOR290C, strain snf2, stronger effect = lower value 0.969 | locus YOR316C, strain cot1, stronger effect = lower value 1.01 | locus YPL051W, strain arl3, stronger effect = lower value 0.993 | locus YPL078C, strain atp4, stronger effect = lower value 1.03 | locus YPL106C, strain sse1, stronger effect = lower value 0.99 | locus YPL240C, strain hsp82, stronger effect = lower value 0.974 | locus YPL241C, strain CIN2, stronger effect = lower value 1.02 | locus YPL256C, strain CLN2, stronger effect = lower value 1.01 | locus YPR119W, strain clb2, stronger effect = lower value 1.01 | locus YPR141C, strain kar3, stronger effect = lower value 1.02 | locus YPR163C, strain tif3, stronger effect = lower value 0.983 | locus YPR167C, strain met16, stronger effect = lower value 0.976 | strain wtn01, stronger effect = lower value 0.978
